Pf growth 48h – Primary qHTS for delayed death inhibitors of the malarial parasite plastid, 48 hour incubation | AID 504832, 2011 | hit rate 5.9% among 310,000 | P. falciparum luciferase growth in erythrocytes, 48 h | Potency, µM (doses to about 28.7 µM), inactives show at the highest dose activity change, negative = inhibition, usual class: inhibitors; further: potency means the concentration at half of the fitted maximal effect; on the % scale 0 is the no-effect control and ±100 the full control effect
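Firefly luciferase activity from engineered P. falciparum reports growth; inhibitors lower the luminescent signal. Cultures contained 2% hematocrit erythrocytes at 0.1% final parasitemia.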
Pf growth 96h – Primary qHTS for delayed death inhibitors of the malarial parasite plastid, 96 hour incubation | hit rate 6.9% among 320,000 | Potency, µM (doses to about 28.7 µM), inactives show at the highest dose activity change, negative = inhibition, most hits filed as inhibitors | P. falciparum luciferase reporter growth, 96 h | AID 504834, 2011; further: potency means the concentration at half of the fitted maximal effect; on the % scale 0 is the no-effect control and ±100 the full control effect
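Readout is luminescence from an integrated firefly luciferase in P. falciparum. Red cells, 2% hematocrit and 0.05% parasitemia final, were cultured with compound through two parasite generations (96 hours) at 37 C, 5% CO2.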
Cycloheximide cs – Cycloheximide Counterscreen for Small Molecule Inhibitors of Shiga Toxin; cell reporter, cycloheximide protein synthesis inhibition counterscreen; max response, %; hit rate 12% among 300,000; AID 2314, 2010; in the data active means max response mostly above about 13%, no sharp cut-off; inactive means mostly below about 14%; further: read at 38.3 µM for the half of the compounds with a filed dose; 0% is about no effect
Shiga inhibitor – A qHTS for Small Molecule Inhibitors of Shiga Toxin; Vero cells, Shiga toxin protein synthesis inhibition reporter; inhibition, % at 38.7 µM; hit rate 9.2% among 290,000; in the data active means inhibition mostly above about 28%, no sharp cut-off; inactive means mostly below about 43%; further: 0% is about no effect
NS1 function inh – qHTS Assay for Inhibitors of Influenza NS1 Protein Function. Potency, µM (top dose mostly 46.1 µM), inactives show top-dose activity, positive = more growth. hit rate 0.4% among 270,000. AID 2326, 2010; calls by dose curve; further: potency means the concentration at half of the fitted maximal effect; actives are rising curves; nearly all actives have a fitted effect of over 50% in size
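Compounds were scored for reversing the slow growth caused by influenza A NS1 in S. cerevisiae, measured by optical density at 600 nm. Assay medium contained 2% galactose at pH 6.0; NS1-free yeast of the same strain were the positive control.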
An asterisk follows results filed as active; i = inactive; ? = inconclusive; · = no result shown; [ ] = another dose, or the depositor's remark. Rows were chosen to be rich in hits. Some 21% of all compounds tested hit in one or more screens of this group. Unless noted, the call rests on the fitted dose curve; in most records, active means well fitted inhibition curve with a large enough effect; inconclusive means small, poorly fitted or top-dose-only effect, or another doubt; inactive means no such curve, though single readings can be large or run the other way.

SMILES	Pf growth 48h	Pf growth 96h	Cycloheximide cs	Shiga inhibitor	NS1 function inh
COc1ccccc1CNC(=O)C1CCN(S(=O)(=O)c2ccc3nc4c(c(C(=O)O)c3c2)CCCC4)CC1	9%	-26%	2	-5	9%
Cc1c(C(=O)OC/C(O)=C(\C#N)c2nc3ccccc3[nH]2)oc2ccc(Br)cc12	-5%	?	-3	-7	3%
COC(=O)c1ccc(NC(CC(C)C)C(=O)OC)c([N+](=O)[O-])c1 (stereo unspecified)	3%	?	-7	-17	-17%
Cc1ccc(-n2c(-c3ccncc3)nnc2-c2ccco2)cc1	-5%	·	-5	-8	-5%
O=C(COc1ccc2c(c1)C(=O)CC1(CCCCC1)O2)NCc1ccccc1	8.3µM*	3.7µM*	-3	18	-52%
Cc1cc(O)c(-c2cc(C(=O)Nc3ccc(S(=O)(=O)N4CCOCC4)cc3)[nH]n2)cc1C	1.9µM*	i	-2	2	-36%
CCc1cccc(CC)c1NC(=O)CN1CCN(S(=O)(=O)c2ccccc2)CC1	?	0%	-1	2	-9%
O=C(CNC(=O)c1ccc2c(c1)OCCO2)N/N=C/c1ccc(O)cc1O	-5%	?	-7	-14	1%
CCn1c(CNC(=O)c2ccccc2F)cc2cc(C)ccc21	?	297%	15*	13	6%
CCN1C(=O)/C(=C/c2cnn(CC)c2C)SC1=S	2%	11%	6	6	-7%
O=C(CCSCc1ccc(Cl)cc1)NCc1ccco1	-5%	-30%	5	2	·
O=c1[nH]c(CSc2ncc(C(F)(F)F)cc2Cl)nc2ccccc12	15%	?	-2	8	-2%
C=CCSc1nnc(N2C(=O)C(O)=C(C(=O)c3ccco3)C2c2ccccc2F)s1 (stereo unspecified)	31%	16%	2	2	-3%
NC(=O)CC(NC(=O)c1cccc(Br)c1)c1ccc(NC2CCCCCCC2)c([N+](=O)[O-])c1 (stereo unspecified)	-22%	?	-1	-5	23%
Cc1c(NC(=O)CCC(=O)N2CCCCC2)c(=O)n(-c2ccccc2)n1C	1%	0.83µM*	-3	28	12%
CC(=O)Nc1cccc(/C(C)=N/NC(=S)NC(C)C)c1	28%	49%	28*	67*	·
O=C(c1ccco1)N1CCN(CCCCOc2ccc(F)cc2)CC1	-12%	?	-2	12	-2%
CNS(=O)(=O)c1ccc(NC(=O)c2cc(-c3ccncc3)nc3ccc(Cl)cc23)cc1	13µM*	44%	9	26	1%
OCc1ccccc1OCCCOc1cccc2cccnc12	22%	?	26*	53*	-36%
Cc1cccc(NC(=S)NNC(=S)NC2CCCCC2)c1C	55%	6%[5.75 µM]	16*	44*	-12%
CC(=O)N1CCCc2cc(S(=O)(=O)CCC(=O)Nc3cccc(C)c3C)ccc21	-3%	?	1	3	4%
Cc1c2oc3c(C)ccc(C(=O)N[C@@H]4C(=O)N[C@H](C(C)C)C(=O)N5CCC[C@H]5C(=O)N(C)CC(=O)N(C)[C@@H](C(C)C)C(=O)O[C@@H]4C)c3nc-2c(C(=O)N[C@@H]2C(=O)N[C@H](C(C)C)C(=O)N3CCC[C@H]3C(=O)N(C)CC(=O)N(C)[C@@H](C(C)C)C(=O)O[C@@H]2C)c(N)c1=O	0.0048µM*	0.0024µM*	1	-6	·
CC1(C)Cc2c(sc(NC(=O)/C=C/C(=O)O)c2C#N)CO1	4.1µM*	2.9µM*	-2	1	-4%
CC(C)Cc1nnc(NC(=O)c2ccc(S(=O)(=O)N3CCCC3)cc2)s1	1%	-13%	·	·	·
Cc1cc(S(=O)(=O)Nc2ccc3cn[nH]c3c2)c(C)cc1Cl	-8%	31%	-8	-24	1%
SMILES	Pf growth 48h	Pf growth 96h	Cycloheximide cs	Shiga inhibitor	NS1 function inh
Cc1ccc(C)c(NS(=O)(=O)c2c(C)nc3sccn3c2=O)c1	-6%	?	4	-1	6%
Cc1ccccc1C(=O)Nc1cccc(C(=O)N/N=C/c2ccccn2)c1	-17%	14%	12*	26	-4%
CN(C)c1ccc(N=Cc2ccco2)cc1	0.83µM*	?	55*	99*	?
COc1cc([N+](=O)[O-])ccc1N	11%	9.3µM*	0	-5	-5%
O=C(Nc1ccc(Nc2ccccc2)cc1)c1cccc(F)c1	61%	?	36*	117*	-43%
O=c1cc(O)nc(-c2ccc(Cl)cc2)s1	35%	42%	-1	21	0%
Oc1ccccc1N1CCN(c2ncnc3scc(-c4ccc(F)cc4)c23)CC1	13µM*	?	1	-3	0%
